Screening data (PubChem)
Tau ThT inhib = qHTS for Inhibitors of Tau Fibril Formation, Thioflavin T Binding. recombinant tau K18 P301L, heparin-induced fibrillization, ThT fluorescence. Potency, µM (series often up to 57.4 µM), without a hit: at the top dose activity, negative = inhibition, actives largely listed as inhibitors. 270,000 tested, 2.1% active. AID 1460, 2008; further: nearly all actives have a fitted effect of over 55% in size
Target sequence (P10636 561-689 P618L limits assumed): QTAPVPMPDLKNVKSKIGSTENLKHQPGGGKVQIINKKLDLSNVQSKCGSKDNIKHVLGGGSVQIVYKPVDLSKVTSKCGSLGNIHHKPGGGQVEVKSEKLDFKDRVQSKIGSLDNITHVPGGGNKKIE
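Fibril formation assay: tau K18 P301L at 15 uM with trace Alexa 594 label, heparin inducer 20 uM, pH 7 sodium acetate buffer, 37 C for 6 hr; endpoint ThT signal.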
HPGD block = qHTS Assay for Inhibitors of HPGD (15-Hydroxyprostaglandin Dehydrogenase). 15-hydroxyprostaglandin dehydrogenase [NAD(+)] (Homo sapiens), P15428. purified HPGD, NADH fluorescence kinetic, PGE2 substrate. Potency, µM, inactives show top-dose activity change, negative = inhibition, usual class: inhibitors. 150,000 tested, 4.3% active; active means well fitted inhibition curve with a large enough effect, not every such curve was filed as active; inconclusive means small, poorly fitted or top-dose-only effect, or another doubt; inactive means no such curve, though single readings can be large or run the other way
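20 nM HPGD preincubated 15 min at room temperature with compound in 50 mM Tris-HCl pH 8, 0.01% Tween 20. Started with 1 mM NAD+ and 30 uM prostaglandin E2; NADH fluorescence (360/450 nm) read 5 times over 30-s intervals, last minus first.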
Tau FP inhib = qHTS for Inhibitors of Tau Fibril Formation, Fluorescence Polarization; Microtubule-associated protein tau (Homo sapiens), P10636; K18 P301L tau heparin fibrillization, Alexa594 FP, 6 h; Potency, µM (highest dose often 57.7 µM), for inactives: at the top dose activity, negative = inhibition, most hits filed as inhibitors; 280,000 tested, 0.39% active; further: nearly all actives have a fitted effect of over 55% in size
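Read-out: fluorescence polarization of Alexa 594-labeled tau (0.24 uM), 555 nm excitation, 632 nm emission. Mixtures held 15 uM unlabeled K18 P301L, compound and 20 uM heparin, pH 7 acetate buffer, incubated 6 hr at 37 C.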
Tau fluor cs = Counterscreen qHTS for Inhibitors of Tau Fibril Formation, Fluorescence Polarization. tau K18 P301L (four-repeat tau fragment) Alexa594 fluorescence, heparin fibrillization. Potency, µM (doses to about 57.7 µM), inactives show top-dose activity change, negative = decrease. 280,000 tested, 0.93% active. AID 1463, 2008; further: nearly all actives have a fitted effect of over 55% in size
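Human K18 P301L tau (15 uM unlabeled plus 0.24 uM Alexa 594-labeled, final) in 100 mM sodium acetate pH 7 was mixed with compound and 20 uM heparin and incubated 6 hr at 37 C.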
NPSR antag = qHTS Assay for Antagonists of the Neuropeptide S Receptor: cAMP Signal Transduction; Q6W5P4; CHO-NPSR cells, cAMP TR-FRET, antagonist mode; Potency, µM (top dose mostly 38.3 µM), inactives show top-dose activity change, negative = inhibition, actives largely listed as inhibitors; 220,000 tested, 1% active; further: nearly all actives have a fitted effect of over 50% in size
ALDH1A1 block = qHTS Assay for Inhibitors of Aldehyde Dehydrogenase 1 (ALDH1A1); Aldehyde dehydrogenase 1A1 (Homo sapiens), P00352; Purified ALDH1A1, NADH fluorescence, propionaldehyde substrate; Potency, µM (highest dose often 75.3 µM), without a hit: top-dose activity, negative = inhibition, actives largely listed as inhibitors; 220,000 tested, 7.3% active; AID 1030, 2008; active means well fitted inhibition curve with a large enough effect, not every such curve was filed as active; inconclusive means small, poorly fitted or top-dose-only effect, or another doubt; inactive means no such curve, though single readings can be large or run the other way;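 further: plate controls were no enzyme wells and a reference inhibitor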
Target sequence (P00352 whole entry, looked up): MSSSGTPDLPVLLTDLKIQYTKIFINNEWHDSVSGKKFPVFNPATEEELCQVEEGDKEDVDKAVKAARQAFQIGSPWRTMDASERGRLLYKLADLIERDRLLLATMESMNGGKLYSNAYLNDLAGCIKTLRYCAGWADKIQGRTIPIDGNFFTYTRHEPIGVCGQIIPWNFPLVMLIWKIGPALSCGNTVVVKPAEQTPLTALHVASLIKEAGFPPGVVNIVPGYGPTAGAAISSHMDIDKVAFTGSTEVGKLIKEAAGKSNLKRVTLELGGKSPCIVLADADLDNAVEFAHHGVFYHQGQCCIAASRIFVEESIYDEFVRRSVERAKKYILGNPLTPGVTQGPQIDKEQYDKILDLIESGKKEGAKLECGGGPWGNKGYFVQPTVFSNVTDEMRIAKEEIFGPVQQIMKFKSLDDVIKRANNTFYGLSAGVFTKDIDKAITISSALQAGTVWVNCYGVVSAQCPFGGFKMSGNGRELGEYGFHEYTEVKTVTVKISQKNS
* hit, by the source's call; ? = inconclusive; nt = no result shown; [ ] = remark or other dose. In the library only some 9.5% were active in any assay of this set; here they are far more common. Unless noted, the call rests on the fitted dose curve; in most records, active means well fitted curve in the direction sought with a large enough effect; inconclusive means small, poorly fitted or top-dose-only effect, or another doubt; inactive means no such curve, though single readings can be large; an effect the other way counts as inactive or inconclusive. Unless noted, on the % scale 0 is the no-effect control and ±100 the full control effect; potency means the concentration at half of the fitted maximal effect.

SMILES | Tau ThT inhib | HPGD block | Tau FP inhib | Tau fluor cs | NPSR antag | ALDH1A1 block
COc1cc(C(=O)NC(=S)Nc2ccc([N+](=O)[O-])cc2)cc(OC)c1OC | -1% | -14% | -3% | -3% | 28% | ?
CCn1nnnc1SCC(=O)N1CCCc2ccccc21 | -6% | -10% | 2% | -3% | 22%[46.1 µM] | 3.5µM*
CC1(C)CC(=O)C2=C(C1)NC1=C(C(=O)c3ccccc31)C2c1cc([N+](=O)[O-])ccc1O (stereo unspecified) | 14µM* | nt | 7% | 16µM*[quencher] | -25% | nt
CCCCn1nnnc1SCC(=O)Nc1sc2c(c1C#N)CCCC2 | ? | -14% | 6% | -16% | -23%[46.1 µM] | 28µM*
Cc1ccc(C(=O)Oc2ccc(C(=O)COC(=O)C3CC(=O)N(Cc4ccco4)C3)cc2)cc1 (stereo unspecified) | ? | ? | -5% | -8% | 1%[46.1 µM] | 25µM*
Cn1c(-c2cnn(-c3ccccc3)c2-n2cccc2)n[nH]c1=S | -12% | nt | -9% | -13% | -17% | 22µM*
OB(O)O | nt | -17% | nt | nt | nt | -11%
O=[N+]([O-])c1cc(/C=N\Nc2nc(-c3ccccc3)cs2)ccc1O | 3.2µM* | nt | ? | 10µM*[quencher] | -49% | 11µM*
CC(C)c1ccc(N2C(=O)CC(Sc3nc4ccccc4o3)C2=O)cc1 (stereo unspecified) | ? | ? | 0% | -27% | -25%[46.1 µM] | 0.71µM*
CCCc1nn2c(N)c(/C=C3\C=Nc4ccccc43)c(=O)nc2s1 | 8.9µM* | -10% | -10% | ? | -10% | -1%
COc1ccc(N(CC(=O)NCCc2cccc(C)c2)S(=O)(=O)c2c(C)nn(C)c2C)cc1 | -9% | nt | 2% | -13% | nt | nt
CC(C)CCN(CCC(C)C)C(CO)(CO)CO | -1% | nt | -9% | 2% | -12% | 28µM*
Cc1cccc(OCCSc2nc3ccc(NC(=O)c4cccs4)cc3s2)c1 | 7% | nt | 7.1µM* | ? | nt | nt
COC(=O)C1CCN(Cc2ccc(OCCCN3CCN(c4ccc([N+](=O)[O-])cc4)CC3)cc2)CC1 | 4µM* | nt | 8% | -8% | -18% | 2%
Clc1ccc2nc(SCc3nnc(-c4ccccc4)o3)[nH]c2c1 | -6% | 18µM* | ? | ? | -4%[46.1 µM] | 11µM*
Cc1ccccc1-n1nnnc1SCC(=O)Nc1ccc(S(=O)(=O)N2CCCC2)cc1 | -1% | -4% | -12% | ? | -20%[46.1 µM] | 4µM*
CC(C)=CCn1cnc2c1c(=O)n(C)c(=O)n2C | 2% | -3% | -5% | 4% | nt | 3%
Brc1ccc(CN2CCc3nc(Nc4ccccc4)ncc3C2)s1 | ? | nt | -13% | -30% | nt | nt
O=C(O)/C=C/c1coc2ccccc2c1=O | -4% | -2% | 3% | -1% | 17% | 7%
COc1ccccc1N1CCN(C(=O)c2ccc([N+](=O)[O-])s2)CC1 | ? | nt | 1% | -25% | 8%[46.1 µM] | 11%
Cc1ccc(NC(=O)Cc2c[nH]c3ccccc23)cc1S(=O)(=O)N1CCCCCC1 | -8% | -8% | 8% | 14µM*[quencher] | -35% | -9%
CC(=O)CC(=O)Nc1ccccc1 | nt | 0% | nt | nt | nt | -14%
CC(C)(C)C(=O)NCC12C=CC(O1)C1C(=O)N(c3ccccc3)C(=O)C12 (stereo unspecified) | -14% | 20µM* | 4% | 6% | 13% | 1.4µM*
CCCCCCOC(=O)CCc1c(C)nc(N)[nH]c1=O | -3% | 1% | -5% | -5% | -7%[46.1 µM] | 19%
COc1ccc(-c2csc3c2[N+]2=CCC=C2C3=O)cc1 | nt | -5% | nt | nt | nt | -10%[13.5 µM]
SMILES | Tau ThT inhib | HPGD block | Tau FP inhib | Tau fluor cs | NPSR antag | ALDH1A1 block
CCc1ccc(CNC(=O)c2nn(-c3ccc(OC)c(Cl)c3)c(=O)c3c2c2ccccc2n3C)cc1 | 5% | nt | -10% | -8% | nt | nt
CCOC(=O)c1c(NC(=O)CSC(=S)N(C)C)sc(C)c1C | -18% | -18% | -9% | -30% | -24% | 25µM*
O=C(Nc1nc2ccccc2s1)Nc1ccc([N+](=O)[O-])cc1Cl | ? | nt | -4% | ? | -1% | nt
COc1ccc(N2C(=O)CC(Sc3nnc(-c4ccccc4F)n3C)C2=O)cc1 (stereo unspecified) | -13% | nt | 0% | -1% | -1% | 1.8µM*
O=C(c1ccc(Cl)cc1)N1CCC(O)(CSc2ccc(Cl)cc2Cl)CC1 | -19% | -20% | 7% | ? | ? | 22µM*
CCCCC/C=C\C/C=C\C[C@H](O)/C=C/C=C\CCCC(=O)O | 2% | -2% | -1% | 2% | nt | 0%
COc1ccc(CNC(=O)COC(=O)c2cc(-c3ccc(Cl)s3)nc3ccccc23)cc1 | -8% | ? | ? | -28% | 10µM* | ?
COc1ccc(Cc2nc(=S)[nH][nH]2)cc1Br | -1% | nt | 4% | 3% | 16% | 6.3µM*
CCC(C)N1C(=O)/C(=C/c2c(NCCCOC(C)C)nc3c(C)cccn3c2=O)SC1=S (stereo unspecified) | ? | -10% | 25µM* | 1% | -10%[46.1 µM] | -7%
O=C(CSc1nnc2ccccn12)NNC(=O)c1ccc([N+](=O)[O-])cc1 | 0% | nt | 0% | 2% | 11% | nt
O=C(Nc1ccc(Cl)cc1)OCc1cn(-c2ccccc2)nn1 | 11% | nt | -11% | -1% | -5% | 7%
CN(c1cccc(NS(=O)(=O)c2cccc([N+](=O)[O-])c2)c1)S(C)(=O)=O | -7% | nt | -6% | -9% | 6% | ?
COc1cccc(NS(=O)(=O)c2ccc3c(c2)n(C)c(=O)n3C)c1 | 7% | nt | 1% | 0% | nt | nt
CCOc1ccccc1-n1nnnc1SCC(=O)NCc1ccco1 | 6% | nt | 6% | 10% | -4% | ?
O=C(CCCSc1nnnn1-c1cccc2ccccc12)c1ccc(F)cc1 | 7% | -22% | -9% | -19% | -21%[46.1 µM] | 1.4µM*
CCCC(C)C(=O)Nc1ccc(S(=O)(=O)Nc2nccs2)cc1 (stereo unspecified) | -4% | nt | -6%[2.34 µM] | 13%[2.34 µM] | -12% | ?
C[C@H]1Cc2c(-c3ccccc3)nc3c(c2CO1)CN(S(=O)(=O)c1ccc(C#N)cc1)CC3 | -5%[11.5 µM] | -1% | -3%[11.6 µM] | -13%[11.6 µM] | nt | 14%[13.5 µM]
COC(=O)CC1=NN(c2ccccc2)C(=O)/C1=C\c1ccc(OC)cc1 | ? | 14µM* | -2% | -16% | -6% | ?
